Data on three sequences can be found in article PMC8384837, “Expanding the binding specificity for RNA recognition by a PUF domain”.

Sequence of PUM1 PUF domain R5-GRP (Q14671 828-1176 C1007G/Q1011P): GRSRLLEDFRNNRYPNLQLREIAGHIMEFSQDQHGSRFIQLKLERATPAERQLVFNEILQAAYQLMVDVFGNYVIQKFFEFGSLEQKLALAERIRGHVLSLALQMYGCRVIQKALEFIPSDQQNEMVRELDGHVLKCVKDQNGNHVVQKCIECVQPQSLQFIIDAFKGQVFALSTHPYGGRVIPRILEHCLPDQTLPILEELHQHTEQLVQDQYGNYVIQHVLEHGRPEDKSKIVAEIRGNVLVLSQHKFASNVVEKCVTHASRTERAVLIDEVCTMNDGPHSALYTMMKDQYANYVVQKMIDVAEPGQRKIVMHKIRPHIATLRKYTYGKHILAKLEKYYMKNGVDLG

This assay has as its target PUM1 PUF domain R5-GRP (Homo sapiens, UniProt Q14671 828-1176, C1007G;Q1011P). Description: yeast three-hybrid, YBZ-1, SC-Leu-His + 0.5 mM 3-AT, 4 days. To be noted: tags: N-Gal4 AD-HA kept; label: inside an RPR1-promoter hybrid RNA with tandem MS2 sites; ssRNA. The procedure, abridged: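 Repeat regions from input (SC-Leu) and selection (SC-Leu-His + 0.5 mM 3-AT) plates were PCR-amplified and Illumina-sequenced after four days of growth. The cells were strain YBZ-1 with a LexA–MS2 coat fusion and a HIS3 reporter, co-expressing Pumilio-1 PUF domain libraries and matching RNA elements from a centromeric plasmid. The interaction score is the log change in variant frequency from input to selection, taken in log2 with a pseudocount of 1 for absent variants.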
“GGCUAGAACUAGUGGAUCCCCCGGCGCCCGGCGGCUCGAGCCCGGGUAAGUGUAAAUAGUCUGCAUGCCGCCGGGCGCCAUGCCUGCAGGUCGACUCUAGAAAACAUG”: the binding signal was 2.96 log2 enrichment (interaction score).
The same measure for “GGCUAGAACUAGUGGAUCCCCCGGCGCCCGGCGGCUCGAGCCCGGGUAAGUGUUAAUAGUCUGCAUGCCGCCGGGCGCCAUGCCUGCAGGUCGACUCUAGAAAACAUG”: 0.43 log2 enrichment (interaction score); for “GGCUAGAACUAGUGGAUCCCCCGGCGCCCGGCGGCUCGAGCCCGGGUAAGUGUGAAUAGUCUGCAUGCCGCCGGGCGCCAUGCCUGCAGGUCGACUCUAGAAAACAUG”: 1.44 log2 enrichment (interaction score).
